Measured values reported in publication PMC4552634, “A New Set of Chemical Starting Points with Plasmodium falciparum Transmission-Blocking Potential for Antimalarial Drug Discovery” (PLoS ONE, 2015).
About 3,200 (25%) of roughly 13,000 compounds showed an effect of 50% or more. Some of the results follow.

Each compound was assayed on P. falciparum stage V gametocytes. Conditions: 48 h, 5 µM; inhibitor.
Set-up: BacTiter-Glo ATP luminescence viability of purified stage V gametocytes in 384-well plates, per cent inhibition versus DMSO

SMILES | % Inhibition
CCN(CC)CCN(Cc1ccc(-c2ccc(C(F)(F)F)cc2)cc1)C(=O)Cn1c(CCc2ccc(F)c(F)c2)cc(=O)c2ccccc21 [TCMDC-141026] | 39.3%
CCCCCCN1CCN(Cc2cccc(NC(=O)c3ccc(Cl)c(Cl)c3)c2)CC1 [TCMDC-134617] | -46.23%
Clc1ncccc1-c1nc(NCCC(c2ccccc2)c2ccccc2)no1 [TCMDC-134181] | 13.92%
N#Cc1cccc(-c2cccc(C(=O)NC3CCC(CCN4CCc5ccc(C#N)cc5CC4)CC3)c2)c1 (stereo not drawn) [TCMDC-139681] | -20.07%
Oc1ccc2[nH]c(-c3cccs3)nc2c1CN1CCC(N2CCCC2)CC1 [TCMDC-136356] | -12.57%
COc1ccc(CNCCc2cccs2)cc1-c1ccc(S(=O)(=O)NCCN2CCCC2)cc1 [TCMDC-132475] | 76.8%
Cc1ccc(C(=O)Nc2ccc(C)c(OC3CCN(Cc4ccco4)C3)c2)cc1 (stereo not drawn) [TCMDC-133986] | 48.65%
COc1ccc2nccc([C@@H](O)CN3CCC(NC(=O)c4nc(Cl)c(Cl)c(N)c4Cl)CC3)c2c1 [TCMDC-140771] | 4.246%
CN(C)CCOc1ccc(-c2cc(-c3ccc(Cl)c(O)c3)c(-c3ccncc3)[nH]2)cc1 [TCMDC-141255] | -84.18%
CCCCC(CC)CN1C(=O)C(c2ccccc2)(c2ccccc2)N=C1N (stereo not drawn) [TCMDC-136814] | -93.32%
O=C(Nc1ccc(Cl)c(C(F)(F)F)c1)Nc1ccc(Cl)c(C(F)(F)F)c1 [TCMDC-137559] | -42.31%
CO/C(=C\C=C\c1cc2cc(Cl)c(Cl)cc2[nH]1)C(=O)NCCCN1CCN(c2ccc(OC)cc2)CC1 [TCMDC-139175] | -57.04%
CCN(CC)CCN(Cc1ccc(-c2ccc(C(F)(F)F)cc2)cc1)C(=O)Cn1c(CCc2ccc(F)cc2)nc(=O)c2sccc21 [TCMDC-140779] | 90.56%
O=C(Nc1ccc(Cl)cc1)c1cc(Cl)ccc1NC(=O)C1(c2ccc(Cl)cc2)CCCC1 [TCMDC-136643] | -21.36%
COc1ccc(NC(=O)Nc2ccc(-c3ccncc3)c(Cl)c2)cc1N1CCN(C)CC1 [TCMDC-139134] | -28.75%
O=C(Nc1cccnc1)c1cc(-c2cccnc2)nc2ccc(Br)cc12 [TCMDC-125212] | 10.18%
CCOc1cc(C(=O)NCc2cccc(C(F)(F)F)c2)ccc1-c1nc2ccc(Cl)cc2[nH]1 [TCMDC-140902] | 11.85%
COCCN(CCOC)c1ncc(-c2ccsc2)c(-c2nc(C)c(C)s2)n1 [TCMDC-125355] | 81.41%
CC(C)c1cn2c3c(cc(C(=O)N[C@@H](Cc4ccccc4)[C@H](O)CNC4CCCCC4)cc13)N(C)S(=O)(=O)CC2 [TCMDC-135533] | 94.75%
c1ccc(CCNc2ccnc(Nc3ccc4n[nH]nc4c3)n2)cc1 [TCMDC-136881] | 0.773%
COc1cc(C)c(C(O)CNC(C)CCc2ccccc2)cc1C (stereo not drawn) [TCMDC-131251] | 28.09%
CCCCCCCN1CCC(NC(=O)Nc2ccnc3ccc(OC)cc23)C(C(=O)OCC)C1.O=C(O)C(=O)O (stereo not drawn) [TCMDC-139929] | -3.335%

SMILES | % Inhibition
COc1cc(/C=C/C(=O)NC2CCC(N3CCC(c4ccccc4C)CC3)CC2)cc(OC)c1 (stereo not drawn) [TCMDC-133516] | -90.94%
Cc1[nH]c2ccccc2c1C1=CCN(CCCCC2(C)C(=O)Nc3cccc(F)c32)CC1 (stereo not drawn) [TCMDC-140942] | 52.59%
O=C(c1cc(-c2cccs2)[nH]n1)N1CCN(S(=O)(=O)c2ccc(Br)cc2)CC1 [TCMDC-124703] | 15.64%
Cc1nc2c(c(O)c1Cl)-c1ccc(Oc3cccc(C(F)(F)F)c3)cc1C2=O [TCMDC-136021] | 8.301%
COc1cc(CNCCCCCCNCc2cc(OC)c3ccccc3c2OC)c(OC)c2ccccc12 [TCMDC-137502] | 106.1%
CCCCCn1c(Sc2ccc(C#N)c([N+](=O)[O-])c2)nnc1-c1cccs1 [TCMDC-135585] | 31.33%
CN1CCN(CCCN(Cc2csc(-c3ccc(CNCc4ccccc4)cc3)n2)S(=O)(=O)c2cccc3cccnc23)CC1 [TCMDC-141598] | 96.08%
Oc1ccc2ccccc2c1C=NNc1nc(Nc2ccccc2)nc(Nc2ccccc2)n1 [TCMDC-125790] | 78.83%
CN1CCCN(Cc2ccc(-c3ccc(NC(=O)c4ccc(C#N)cc4)cc3)cc2)CC1 [TCMDC-132588] | 15.04%
O=C(N/C=N/c1cc([N+](=O)[O-])c(-c2cccnc2)n1-c1ccc(O)cc1)c1ccccc1 [TCMDC-125227] | -2.82%
CCc1c(C(=O)NC2CCC(N3CCC(c4ccccc4C)CC3)CC2)[nH]c2ccc(Br)cc12 (stereo not drawn) [TCMDC-133530] | -72.63%
CC(C)CC(=O)N(Cc1ccc(-c2ccc(CNC3Cc4ccccc4C3)cc2)cc1)C1CCNCC1 [TCMDC-141449] | 118.6%
CCNc1cc(C(=O)N[C@@H](Cc2ccccc2)[C@H](O)CN[C@@H]2CCc3ccccc32)cc(N2CCCC2=O)c1 [TCMDC-132414] | 21.82%
CC(C)NCc1ccc(-c2cccc(-c3nc4ccc(F)cc4[nH]3)c2)cc1 [TCMDC-132737] | 4.072%
COCCOc1cc(C)c(C2CCN(CCCCNC(=O)c3ccc(NC(=O)c4ccc(Cl)cc4)cc3)CC2)cc1C [TCMDC-138344] | 7.769%
Oc1[nH]c2ccccc2c1N=NC(=S)N1CCOCC1 [TCMDC-124263] | 29.38%
Cc1cc(NC(=O)c2sc3ccccc3c2O)no1 [TCMDC-124522] | -1.25%
CCCCc1cc(NCC)nc(Nc2ccc(OC)cc2)n1 [TCMDC-133991] | -52.54%
O=C(NC1CCC(CN2CCC(c3c[nH]c4ccccc34)CC2)CC1)c1cc(-c2ccccc2Cl)oc1C(F)(F)F (stereo not drawn) [TCMDC-140358] | 4.446%
O=C(Nc1ccc(C(F)(F)F)cc1)c1ccc(S(=O)(=O)NCC2CCCN(CC3CCCCC3)C2)cc1 (stereo not drawn) [TCMDC-133680] | -21.48%
c1cc2nc(CCCc3nc4ccc(C5=N[C@H]6CCCC[C@H]6N5)cc4[nH]3)[nH]c2cc1C1=N[C@@H]2CCCC[C@@H]2N1 [TCMDC-137234] | -8.612%
CC(=O)Oc1c(Cl)c(C)nc(C)c1-c1ccc(Oc2ccc(OC(F)(F)F)cc2)cc1 [TCMDC-137385] | 74.48%

SMILES | % Inhibition
COc1ccc(-c2cc(Nc3nc(-c4cccc(Cl)c4)nc4ccccc34)ccn2)cc1 [TCMDC-138867] | -54.58%
COc1ccc2nccc(N3CCN(CCNCc4ccc5c(n4)NC(=O)CS5)CC3)c2c1.Cl [TCMDC-141962] | 5.259%
c1ccc(Oc2ccc(Nc3ccnc4cc(-c5csc(CNCCN6CCOCC6)n5)ccc34)cc2)cc1 [TCMDC-138407] | 5.088%
O=S(=O)(c1ccccc1)n1ccc2cc(Nc3ncnc4cc(C#C[C@H]5CCCN5)sc34)ccc21 [TCMDC-138913] | 83.41%
Oc1ccc(CN2CCN(CCOC(c3ccccc3)c3ccc(Cl)cc3)CC2)cc1Cl (stereo not drawn) [TCMDC-135689] | 3.239%
COc1ccc(Nc2nccc(NCC(O)c3ccc(C(F)(F)F)cc3)n2)cc1 (stereo not drawn) [TCMDC-136595] | -79.42%
CC(Cc1ccc(OCCOc2ccccc2)cc1)NCC(O)c1cccc(Cl)c1 (stereo not drawn) [TCMDC-138939] | 12.28%
O=C(NCCCCN1CCC(c2ccc3c(c2OCc2ccncc2)CCCC3)CC1)c1ccc(-c2ccc(C(F)(F)F)cc2)cc1 [TCMDC-138733] | 60.19%
CC1(C)NC(N)=NC(=N)N1OCc1nc(N)nc(Nc2ccccc2)n1 [TCMDC-131613] | 27.92%
COc1ccc2c(N/N=C/c3cccc([N+](=O)[O-])c3)cc(C)nc2c1 [TCMDC-142089] | 108%
NC(N)=Nc1nc(-c2cccc(NC(=O)NCCc3c[nH]c4ccc(OCc5ccccc5)cc34)c2)cs1 [TCMDC-139557] | -16.48%
CCCN(CCC)C(=S)N=Nc1c(O)[nH]c2ccccc12 [TCMDC-138078] | -20.57%
COc1ccc(CCn2c(C3CCCCC3)nc3oc4ccccc4c(=O)c3c2=O)cc1 [TCMDC-125003] | 26.12%
CC(C)n1nc(C(=O)N2CCN(c3ccccc3)CC2)c2ccccc2c1=O [TCMDC-124333] | 78.8%
COc1ccc(NC(=O)[C@H](Cc2ccccc2)Nc2cc(C)nc(NCCc3ccccc3)n2)cc1 [TCMDC-134774] | 119.9%
COc1cccc(NC(=O)Cn2c(C)c(C(=O)C(F)(F)F)c3ccccc32)c1 [TCMDC-123800] | 60.17%
O=S(=O)(Nc1ccc(CCN2CCC(N3CCCCC3)CC2)cc1)c1ccccc1C(F)(F)F [TCMDC-134080] | 79.99%
O=C(O)C(F)(F)F.OCCN1CCN(Cc2ccc(-c3ccc(-c4nc5ccccc5[nH]4)cc3)cc2)CC1 [TCMDC-133025] | -7.938%
COc1ccc(C=Cc2ccc(-c3c(C)[nH]c(C)c(Cl)c3=O)cc2)cc1OC [TCMDC-135788] | 33.6%
COc1ccc2ncc(F)c(CCN3CC(O)C(CNCc4ccc5ccccc5c4)C3)c2n1 (stereo not drawn) [TCMDC-136528] | 43.95%
COc1cccc(C=CC(=O)NC2CCC(CN3CCC(c4c[nH]c5ccccc45)CC3)CC2)c1OC (stereo not drawn) [TCMDC-139902] | 78.88%
Cc1ccc(-n2nc(C)c3c2NC(=O)CSC3c2ccsc2)cc1 (stereo not drawn) [TCMDC-124763] | 18.54%
